In PubChem BioAssay:
Unmarked numbers belong to inactive results. Activity calls are given as the source filed them.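 The calls were made as follows: active = compound raises GLP1 secretion from the human gut endocrine cells, with no numeric limit stated; inactive = the rest.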

Test: glucagon-like peptide 1 release enhancers, primary assay, NCI-H716 cell line, NPC library (AID 1117341); also: reference of the scale not given here
Settings: NCI-H716 cells, at 10 µM, hits give high values

Compound	GLP1 secretion stimulation
CNNCc1ccc(C(=O)NC(C)C)cc1	-0.6%
Nc1nc2c(ncn2CCC(CO)CO)c(=O)[nH]1	1.1%
O=C1CC2(CCCC2)CC(=O)N1CCNCC1COc2ccccc2O1 (configuration not stated)	-2.3%
Cn1nnc2c(C(N)=O)ncn2c1=O	-2.4%
O=C1[C@H]2CCCC[C@H]2C(=O)N1CCCCN1CCN(c2nsc3ccccc23)CC1	9%
O=C(O)CCNC(=O)c1ccc(N=Nc2ccc(O)c(C(=O)O)c2)cc1	1.6%
CC(Oc1c(Cl)cccc1Cl)C1=NCCN1 (configuration not stated)	-2.9%
CN1CCN(C2=Nc3cc(F)ccc3Cc3ccccc32)CC1	8%
COC(=O)C1=C(C)NC(C)=C(C(=O)OC(C)C)C1c1cccc2nonc12 (configuration not stated)	-2.4%
CCOc1cc(N)c(Cl)cc1C(=O)NCC1CN(Cc2ccc(F)cc2)CCO1 (configuration not stated)	4.9%
O=c1c(-c2ccccc2)c1-c1ccccc1	-2.9%
O=C1Nc2ccc(Cl)cc2[C@@](C#CC2CC2)(C(F)(F)F)O1	21% (active)
Nc1nc(N)nc(-c2cc(Cl)ccc2Cl)n1	-1.2%
OCCOCCN1CCN(C2=Nc3ccccc3Sc3ccccc32)CC1	2.3%
CC(=O)Nc1ccc(CC(=O)O)cc1	0.9%
O=c1[nH]cnc2c1ncn2[C@H]1CC[C@@H](CO)O1	3.6%
COC(=O)C1=C(C)NC(C)=C(C(=O)O[C@@H]2CCCN(Cc3ccccc3)C2)[C@@H]1c1cccc([N+](=O)[O-])c1	-0.5%
